We go through 72 compounds from PubChem BioAssay AID504834 (National Center for Advancing Translational Sciences (NCATS), 2011).

The whole screen tested about 320,000 compounds, of which about 22,000 (6.9%) were called active. Inconclusive results (about 27%) are left out. Only a selection was taken, and actives are over-represented in it overall. Unmarked numbers belong to inactive results. Calls follow the shape of the dose curve; as a rule, active = well fitted inhibition curve with a large enough effect; inconclusive = small, poorly fitted or top-dose-only effect, or another doubt; inactive = no such curve, though single readings can be large or run the other way.
% is scaled to controls: 0 for no effect and ±100 for the full control effect; potency is read from the fitted curve at half-maximal effect.

The nature of the test: Primary qHTS for delayed death inhibitors of the malarial parasite plastid, 96 hour incubation. The following applies: P. falciparum luciferase reporter growth; series mostly up to 28.7 µM; activity change, negative = inhibition: at the top concentration. Summed up:
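Cell-based qHTS: luciferase-tagged P. falciparum in erythrocytes (2% hematocrit, 0.05% parasitemia final) incubated with compounds for 96 hours, 37 C, 5% CO2; luciferase detection reagent then added and luminescence measured.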
On to `CCOC(=O)c1sc(NC(=O)CCN2CCOCC2)c(C(=O)OCC)c1C`, for which the “activity change, negative = inhibition” value is 22.1%. The same measure, in the same setting: as for `CC(=O)Nc1ccc(-c2csc(NC(=O)Nc3ccccc3)n2)cc1`, the figure is -17%; as for `CCN(Cc1ccccc1)C(=O)CCS(=O)(=O)c1ccc2c(c1)oc(=O)n2C`, 7.96%; as for `O=C(CCCC(=O)N(CC(=O)NC1CCCC1)Cc1ccccc1Cl)Nc1ccccn1`, -35.8%.

Regarding `CCOC(=O)c1ccccc1CN1C(=O)c2ccccc2S1(=O)=O`, the “activity change, negative = inhibition” value is -21.7%. With `COc1cc(C(C(=O)NC2CCCC2)N(Cc2ccccc2)C(=O)c2snc(C(N)=O)c2N)ccc1O` (configuration not stated), the “activity change, negative = inhibition” value was -1.49%. Regarding `Cc1nc2nc(C)c(NS(=O)(=O)c3ccc(C(C)(C)C)cc3)c(=O)n2[nH]1`, the “activity change, negative = inhibition” value is 26.3%. Regarding `CC1CCN(C(=O)COC(=O)c2cc(=O)[nH]c3ccccc23)CC1`, the “activity change, negative = inhibition” value was 2.14%. In the case of `Cc1ccnc(NC(=O)CCC(=O)N(CC(=O)NCCc2ccccc2)Cc2cccs2)c1`, the “activity change, negative = inhibition” value was 40.5%. For `COc1ccc(C(=O)NCc2nnc(SCCOc3ccccc3)n2C)cc1`, the “activity change, negative = inhibition” value is 11.2%. Consider `O=C(CN1CCOCC1)N/N=C/c1ccc(-c2ccc(Br)cc2)o1`, for which the “activity change, negative = inhibition” value was 10.5%. On the same count and under the same terms, as for `O=C(NCc1ccncc1)c1ccc(NS(=O)(=O)c2cccc([N+](=O)[O-])c2)cc1`, the figure is -1.86%.

`CCOc1ccc(CCNC(=O)COC(=O)C2CCN(c3ccc(C(F)(F)F)cn3)CC2)cc1OCC`: the “activity change, negative = inhibition” value was -3.1%. Consider `COC(=O)c1ccc(COc2cc([N+](=O)[O-])cc3cccnc23)cc1`, for which the “activity change, negative = inhibition” value was 105%. As for `CC(C(=O)c1ccc(-c2ccccc2)cc1)[n+]1cccc(Br)c1` (configuration not stated), the Potency was 2.33 µM (active). Consider `Cc1csc(NC(=O)C2=COCCO2)n1`, for which the “activity change, negative = inhibition” value was 121%. With `Brc1ccc2ncnc(NCc3cccnc3)c2c1`, the “activity change, negative = inhibition” value was -2.48%. Turning to `COc1ccccc1NC(=O)C1=C(C)NC(=O)NC1c1ccc(C)s1` (configuration not stated), the Potency is 6.57 µM (active).

As for `C=CC1C(OC2OC(CO)C(O)C(O)C2O)OC=C(C(=O)OC)C1CC1CC(=O)CC(CC(=O)CCc2ccc(O)cc2)O1` (configuration not stated), the Potency was 5.22 µM (active). In the case of `CC(OC(=O)CNC(=O)c1ccco1)C(=O)Nc1ccc(Cl)cn1` (configuration not stated), the “activity change, negative = inhibition” value was 19.5%. In the case of `Cc1ccc(C(=O)N2CCCC2)c(F)c1F`, the “activity change, negative = inhibition” value is 43.2%.

`Clc1ccc(C[n+]2cc(-c3ccccc3)n3c2CCC3)cc1`: the Potency is 0.586 µM (active). As to `CCc1cccc(C)c1NS(=O)(=O)c1cc(Br)cnc1N`, the “activity change, negative = inhibition” value is 19.6%. In the case of `CC(/C=C/C1(O)C(C)CC(=O)CC1(C)C)OC1OC(CO)C(O)C(O)C1O` (configuration not stated), the “activity change, negative = inhibition” value was 57.5%. Same read-out and setting: for `CC1C(=O)Nc2ccccc2N1C(=O)c1c(F)cccc1F` (configuration not stated) the value was -2.07%; for `O=C(COC(=O)c1cc(=O)[nH]c2ccccc12)NCc1cccc(Cl)c1`, -21.9%. Turning to `COc1cc(OC)c(N2CC(C(=O)Nc3cc(Cl)ccc3N3CCOCC3)CC2=O)cc1Cl` (configuration not stated), the Potency is 11.7 µM (active). Still for that read-out and setting: as for `COc1ccc(C(=O)NCCSc2ccccc2C)cc1`, the figure is 3.29 µM (active).

Consider `CC(=O)Nc1ccc(-c2csc(NC=C3C(=O)OC(C)(C)OC3=O)n2)cc1`, for which the “activity change, negative = inhibition” value was 48.3%.

Regarding `Cc1ccc(S(=O)(=O)N(C)CC(=O)NC2CCCC2)cc1`, the “activity change, negative = inhibition” value is -4.78%. Take `Cc1ccccc1CSCC(=O)NC(=O)NC(C)(C)C`: the Potency is 10.4 µM (active). For `CC1(C)C(C=C(Cl)Cl)C1C(=O)N(Cc1ccc(Cl)cc1)C1CCS(=O)(=O)C1` (configuration not stated), the Potency was 11.7 µM (active). Regarding `O=C(CCCCCn1c(=S)[nH]c2ccsc2c1=O)NC1CCCCC1`, the Potency was 13.1 µM (active). Regarding `COc1ccc(NC(=O)CCNS(=O)(=O)c2ccc3c(c2)c(=O)n(C)c(=O)n3C)cc1OC`, the “activity change, negative = inhibition” value is 65%. As to `O=C(Nc1ccccc1C(=O)N1CCCCCC1)c1ccccc1Cl`, the “activity change, negative = inhibition” value is 21.4%. On to `CCCNC(=O)c1c(N)n(-c2ccc(S(N)(=O)=O)cc2)c2nc3ccccc3nc12`, for which the “activity change, negative = inhibition” value was 38.1%. Same read-out and setting: as for `Cn1c(SCC(=O)N2CCCCC2)nc2c(c1=O)SCC2`, the figure is -11.4%; as for `CC(=O)C(C)n1cnc2scc(-c3ccc(C)cc3)c2c1=O` (configuration not stated), -25.2%; as for `CC(C)(C)c1ccccc1NC(=O)CN1C(=O)NC2(CCCC2)C1=O`, 18%. In the case of `CSCCC(NS(=O)(=O)c1ccc2c(c1)oc(=O)n2C)C(=O)NCc1ccccc1` (configuration not stated), the “activity change, negative = inhibition” value is 7.38%. For the compound `COCCn1c(SCc2nc3cc(OC)c(OC)cc3c(=O)[nH]2)nnc1-c1ccncc1`, the “activity change, negative = inhibition” value was 40.9%. For the compound `CCOC(=O)CSc1nc2ccc(C)cc2[nH]1`, the Potency is 13.1 µM (active).

With `COc1cccc(NC(=O)CCNS(=O)(=O)c2ccc3c(c2)oc(=O)n3C)c1`, the Potency is 7.38 µM (active). Take `O=S(=O)(c1cccc(-c2nnc(SC(F)F)n2-c2ccccc2)c1)N1CCCCC1`: the Potency was 7.38 µM (active).

In the case of `CCOC(=O)Cc1cc(=O)[nH]c(/N=C(\N)Nc2ccc(OC)cc2)n1`, the “activity change, negative = inhibition” value is 8%. `CN(C)NC(=O)c1csnc1-c1c(Cl)cccc1Cl`: the “activity change, negative = inhibition” value was -3.91%. Consider `Cc1ccc(-c2csc(NC(=O)c3cnccn3)n2)cc1C`, for which the “activity change, negative = inhibition” value is -3.59%. As to `O=C(CN1CCN(C(=O)c2cccc(F)c2)CC1)Nc1ccccc1F`, the “activity change, negative = inhibition” value was 43.4%.

With `O=C1CN(C(=O)c2ccccc2F)C(c2ccc(F)cc2)c2cc(F)ccc2N1` (configuration not stated), the “activity change, negative = inhibition” value was 13%. Consider `COCCn1c(SCC(=O)Nc2ccccc2F)nc2c(c1=O)SCC2`, for which the Potency is 14.7 µM (active). Consider `CCc1ccc(NC(=O)COC(=O)c2cccs2)cc1`, for which the “activity change, negative = inhibition” value is -27.9%. In the case of `Cc1c(C(=O)OCC(=O)N2CCCC2=O)oc2ccccc12`, the “activity change, negative = inhibition” value is 20%. For the compound `Cc1ccc(S(=O)(=O)N(CC(=O)NCCSC2CCCCC2)c2ccccc2F)cc1`, the Potency is 1.65 µM (active).

As for `O=C(/C=C/c1cccs1)c1cc(Cl)ccc1OC(=O)N1CCOCC1`, the Potency is 8.28 µM (active). For `CCCCSc1nc2c(c(=O)n1CC)SC(C)C2` (configuration not stated), the “activity change, negative = inhibition” value is -41.8%. On the same count and under the same terms, as for `CC(=O)NCCC(=O)Nc1nc(-c2ccc3c(c2)OCCO3)cs1`, the figure is 105%; as for `Cc1ccc2c(c1)C1CN(C)CCC1N2C(=S)Nc1ccc(Cl)cc1Cl` (configuration not stated), -2.18%. Take `Cc1cc(NC(=O)CN2CCC(O)(c3cccc(F)c3)CC2)no1`: the “activity change, negative = inhibition” value is 0%. On the same count and under the same terms, for `COc1ccc(S(=O)(=O)c2c[nH]c(=S)[nH]c2=O)cc1Cl` the value was 37.2%. `O=[N+]([O-])c1cc([N+](=O)[O-])c2cccnc2c1O`: the “activity change, negative = inhibition” value was -7.46%. As to `O=C(Nc1cccc(-n2cnnn2)c1)c1cccnc1`, the “activity change, negative = inhibition” value was 33.7%. Consider `COc1ccc(CCNC(=O)CN(C)S(=O)(=O)c2ccc3nc(C)sc3c2)cc1OC`, for which the “activity change, negative = inhibition” value is 4.32%. In the case of `CCc1ccc(S(=O)(=O)NCC(O)COc2ccc(OC)cc2)cc1` (configuration not stated), the “activity change, negative = inhibition” value was 30.5%. Take `O=C(CSc1nnc(CNC(=O)c2ccc(F)cc2)o1)Nc1ccc2c(c1)OCO2`: the “activity change, negative = inhibition” value is 17.8%. Regarding `O=C(NCc1ccco1)c1ccc([N+](=O)[O-])cc1Cl`, the “activity change, negative = inhibition” value is -5.31%. In the case of `Clc1ccc(C2=CSC3=Nc4cccc5cccc(c45)N23)cc1`, the Potency was 3.7 µM (active). As to `COC(=O)C1=CO[C@@H](O[C@@H]2O[C@H](CO)[C@@H](O)[C@H](O)[C@H]2O)C2C1C[C@H](O)[C@@H]2C` (some centres not stated), the “activity change, negative = inhibition” value was 37.1%.

For `COc1ccc(-c2cc(C(=O)N(C)CC(=O)Nc3ccccc3Cl)c3ccccc3n2)cc1OC`, the Potency is 9.28 µM (active). With `Cc1cccc(NC(=O)C2CCCN(C(=O)Nc3ccc(F)cc3)C2)c1C` (configuration not stated), the “activity change, negative = inhibition” value was 33.5%. As for `COCCCC1CCN(C(=O)C2CCC(=O)N(C3CCCCCC3)C2)CC1` (configuration not stated), the “activity change, negative = inhibition” value was 24.7%.

As for `O=C(NCCc1c[nH]c2ccc(Cl)cc12)c1ccc([N+](=O)[O-])cc1`, the “activity change, negative = inhibition” value is -56.9%.

In the case of `O=C(Nc1ccccc1C(=O)N1CCOCC1)c1ccc(CSc2ccccc2)cc1`, the “activity change, negative = inhibition” value is -3.39%.
